Assay outcomes as filed in PubChem BioAssay.
Hits are enriched below; roughly 21% of the tested compounds scored in any of these assays.
D3 ag: agonists of human D3 dopamine receptor; actives 0.58% (n = 410,000); D3R DiscoveRx beta-arrestin cells, luminescence, 90 min; AID 652048; max activation, %; P35462; in the data active = max activation above about 30%; also: 0% is about no effect
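Agonist mode: compounds and dopamine controls were applied to plated cells for 90 min at 37 degrees C after an overnight attachment at 1500 cells/well. Luminescent read-out followed 30 - 60 minutes at room temperature with DiscoveRx detection reagent.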
TDP1 cell CPT: DT40-hTDP1 cell growth loss with CPT. chicken DT40 Tdp1-/-;hTDP1 cells + 20 nM CPT, ATP luminescence, 48 h. Potency, µM (highest dose often 46.2 µM), inactives show top-dose activity change, negative = growth inhibition, most hits filed as inhibitors. actives 12% (n = 420,000). AID 686979; also: potency is read from the fitted curve at half-maximal effect; % is scaled to controls: 0 for no effect and ±100 for the full control effect; nearly all actives have a fitted effect of over 55% in size
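Chicken DT40 Tdp1-/- cells complemented with human TDP1, 400 cells/well, exposed to compounds plus 20 nM camptothecin for at least 48 h at 37 C; viability read as ATP content by CellTiter-Glo luminescence.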
IL-1B inflam inh: inflammasome signaling inhibition, IL-1 beta readout | AID 743279 | THP-1 LPS/ATP IL-1B secretion, AlphaLISA, 16 h; active compounds read low | actives 4.7% (n = 360,000) | activity change, % at 57.5 µM; in the data active = activity change below about -50%; inconclusive = mostly about -30% to -49%; also: % is scaled to controls: 0 for no effect and ±100 for the full control effect
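THP-1 cells pretreated 1 hr with compounds (up to 57.5 uM final), then stimulated with LPS (250 ng/mL final) plus ATP (1.25 mM final); secreted IL-1B measured by AlphaLISA after 16 hr, decreased signal indicating inhibition.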
D3 antag: antagonists of human D3 dopamine receptor | P35462 | D3R cells, DiscoveRx beta-arrestin luminescence, antagonist mode; active compounds read low | max response, negative = inhibition, % | actives 2.5% (n = 360,000); in the data active = max response below about -50%; inconclusive = no clear call, values can overlap the other calls; also: % is scaled to controls: 0 for no effect and ±100 for the full control effect
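Cells plated overnight at 1500 cells/well, then exposed to library compounds with dopamine controls for 90 minutes at 37 degrees C. DiscoveRx reagent added for 30–60 minutes at room temperature; luminescence read, quantitative HTS format.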
TDP1 cell noCPT: qHTS for Inhibitors of human tyrosyl-DNA phosphodiesterase 1 (TDP1): qHTS in cells in absence of CPT | DT40 Tdp1-/- hTDP1 cells, no CPT, ATP luminescence, 48 h | Potency, µM (doses to about 46.2 µM), for inactives: at the highest dose activity change, negative = growth inhibition, usual class: inhibitors | actives 15% (n = 420,000); also: potency is read from the fitted curve at half-maximal effect; % is scaled to controls: 0 for no effect and ±100 for the full control effect; nearly all actives have a fitted effect of over 55% in size
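Readout: luminescence from CellTiter-Glo after 30 min in the dark at RT. Cells: DT40 Tdp1-/- with stable hTDP1, 400/well. Exposure: compounds alone, ≥48 hr, 37 °C.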
ClpP mod: qHTS Assay for Activators of ClpP. purified B. subtilis ClpP, FRET peptide cleavage, 20 min. Potency, µM (series often up to 57.5 µM), inactives show at the highest dose activity change, negative = active. actives 1.9% (n = 340,000); active = well fitted falling curve with a large enough effect; inconclusive = small, poorly fitted or top-dose-only effect; inactive = no such curve, though single readings can be large or run the other way; also: potency is read from the fitted curve at half-maximal effect; the source files actives as falling curves though it sought activators and does not explain the sign; nearly all actives have a fitted effect of over 65% in size
Target sequence (P80244 whole entry, looked up): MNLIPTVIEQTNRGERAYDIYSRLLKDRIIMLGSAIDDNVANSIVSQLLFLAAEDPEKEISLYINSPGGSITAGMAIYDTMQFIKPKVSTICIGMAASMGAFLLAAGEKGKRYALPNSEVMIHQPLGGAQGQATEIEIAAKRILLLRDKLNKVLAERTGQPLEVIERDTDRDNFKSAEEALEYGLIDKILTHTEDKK
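Purified B. subtilis ClpP, 10 microg/mL final in Tris/HCl pH8 with KCl, BSA, glycerol and Tween-20, cleaved an Abz/nitrotyrosine-quenched decapeptide. Fluorescence (ex 320, em 430) was read at 0 and 20 min at room temperature. Delta was normalized to 5.8 microM ADEP and DMSO/no-enzyme controls.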
The depositor's hits bear a star; u = inconclusive; x = no result shown. Unless noted, calls follow the shape of the dose curve; as a rule, active = well fitted inhibition curve with a large enough effect; inconclusive = small, poorly fitted or top-dose-only effect; inactive = flat fitted curve, though single readings scatter.

SMILES	D3 ag	TDP1 cell CPT	IL-1B inflam inh	D3 antag	TDP1 cell noCPT	ClpP mod
CCOC(=O)C1CCN(C(=O)CCn2c(=O)oc3ccccc32)CC1	0	-13%	26	-7	-1%	-3%
Cc1cccc(C)c1OCC(O)CN(Cc1ccccc1O)C1CCCCC1 (centres undefined)	-7	16µM*	-66*	-3	10µM*	x
CC(C)(C)OC(=O)N1CCC(Cc2cc(-c3ccc(Cl)cc3)no2)(C(=O)O)CC1	17	0%	21	12	-22%	0%
CC(=O)Nc1cccc(-c2ccnc3c2CC(C)(C(=O)Nc2cccc(C(C)=O)c2)O3)c1 (centres undefined)	6	5.8µM*	-16	-21	6.5µM*	-5%
CSc1ccccc1OCc1cc(C(=O)N2CCCC2c2nonc2C)no1 (centres undefined)	3	23µM*	-29	0	21µM*	-2%
COc1ccc(C(=O)c2[nH]c(N)c(C(N)=O)c2-c2ccc(OC)c(OC)c2)cc1	7	6%	-1	14	-19%	-2%
Cc1oc(C)c2c(=O)cc(-c3ccc4c(c3)OCO4)cc(OC(=O)c3cccc(Br)c3)c12	0	u	x	x	u	-1%
Cc1cc(Cl)ccc1NC(=O)CCCn1nc(C)c2c(C)n(-c3ccccc3)nc2c1=O	8	u	x	x	u	-5%
O=S(=O)(Cc1ncc(C(F)(F)F)cc1Cl)c1ccccc1	0	23µM*	13	-7	u	-1%
COC(=O)c1c(-c2ccc(Cl)cc2)noc1N1CCN(c2ccc(F)cc2)CC1	64*	21µM*	x	x	21µM*	-1%
Cc1ccc(C2C=CC(C#N)=CN2Cc2ccccc2)cc1 (centres undefined)	-8	23µM*	69	u	u	-5%
O=C(Nc1cc(-c2ccccc2)[nH]n1)c1ccccc1F	-5	-27%	-57*	-1	u	x
CC(OC(=O)c1ccccc1)C(=O)NCc1ccco1 (centres undefined)	4	-1%	-13	5	8%	-1%
O=C(CSc1nnc(CNc2ccc(Cl)cc2)o1)Nc1nc2c(s1)CCCC2	5	15µM*	-16	15	u	1%
COc1ccc(-c2csc3ncnc(N4CCN(CCO)CC4)c23)cc1	-12	-23%	-15	-11	u	x
COC(=O)c1ccc(OCC2c3cc(OC)c(OC)cc3CCN2C(=O)c2cccc(C)c2)cc1 (centres undefined)	1	21µM*	x	x	16µM*	-2%
CCN(CC)C(=O)c1sc2c(c1C)c(=O)n(Cc1ccccc1)c(=O)n2Cc1c(C)cc(C)cc1C	-12	u	x	x	21µM*	-1%
Cc1ccc(NCC2(N=Cc3ccccc3)OC(CO)C(O)C2O)cc1 (centres undefined)	-4	u	8	-16	u	3%
COc1ccc(Cl)cc1-n1nnc(-c2nsc(NC(=O)c3ccccc3Cl)n2)c1C	3	-10%	x	x	-12%	-1%
CCc1nc2ccc(C(=O)Nc3cccc(OC)c3)cn2c1N(C)CCCc1ccccc1	-5	u	-51*	7	u	-2%
CCOc1ccc(NC(=O)CSc2nc(-c3ccccc3)c3cc(OCC)ccc3n2)cc1	-6	15µM*	x	x	u	-4%
CC(C(=O)N1CCCC1)N1CCN(S(=O)(=O)c2ccccc2)CC1 (centres undefined)	1	-15%	-5	0	-2%	1%
CC(=O)Nc1ccc(N2C(=O)CSC2c2c(F)cccc2Cl)cc1 (centres undefined)	1	u	-12	u	-14%	2%
